Measurements published in PubChem BioAssay AID588852 (The Scripps Research Institute Molecular Screening Center, 2011).
Among all 360,000 compounds or so, about 4,600 (1.3%) were called active. The full list was thinned out, with actives kept by preference. Unmarked numbers belong to inactive results.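 How the source made its calls: active means percent inhibition above its own plate's cutoff, namely the mean of that plate's compound wells plus 3 SD; inactive means the rest.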

These molecules were tested against Muscarinic acetylcholine receptor M1 (Homo sapiens) (UniProt P11229) (assay: CHRM1 blockers of acetylcholine calcium response – CHO-K1 cells, Fluo-8 calcium fluorescence, 1536-well, primary screen (AID 588852;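 further: peak over basal fluorescence ratio during 140 s after agonist addition; 0% = ACh EC80 plus DMSO and 100% = DMSO alone without agonist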)). Settings: CHO-K1 hM1, Fluo-8 calcium fluorescence, ACh EC80 antagonist; at 3 µM; active compounds read high.
Sequence of Muscarinic acetylcholine receptor M1 (Homo sapiens) (P11229 whole entry, looked up): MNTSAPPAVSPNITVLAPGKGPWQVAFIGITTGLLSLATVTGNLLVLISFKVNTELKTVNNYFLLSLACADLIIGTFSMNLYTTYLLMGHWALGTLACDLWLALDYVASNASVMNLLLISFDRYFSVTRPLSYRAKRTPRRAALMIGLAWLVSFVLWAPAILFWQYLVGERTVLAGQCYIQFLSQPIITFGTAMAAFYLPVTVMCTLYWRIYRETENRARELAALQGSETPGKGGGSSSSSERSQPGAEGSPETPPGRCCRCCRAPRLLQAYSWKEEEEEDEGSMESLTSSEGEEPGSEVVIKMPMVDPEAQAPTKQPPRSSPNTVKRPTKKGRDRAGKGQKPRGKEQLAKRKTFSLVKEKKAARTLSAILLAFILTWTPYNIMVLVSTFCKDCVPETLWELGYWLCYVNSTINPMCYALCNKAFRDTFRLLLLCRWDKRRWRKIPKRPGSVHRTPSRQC

**Q.** How did the inhibition turn out when `CCCC[N+]1(C)C2CC(OC(=O)C(CO)c3ccccc3)CC1C1OC12` (stereo not given) was run?
**A.** The inhibition was 85.3% (active).

**Q.** `Cc1cc(OCc2cc(C(=O)O)oc2C)c2c3c(c(=O)oc2c1)CCCC3` was tested. Which inhibition did it give?
**A.** The inhibition was -3.16%.

**Q.** With `O=C(Cc1ccccc1)N1CCN(C2CCCCCC2)CC1` as the molecule, how does the inhibition read?
**A.** The inhibition was -0.63%.

**Q.** Which inhibition does the source give for `COc1ccc(-c2nc(CS(=O)CC(=O)N3CCC4(CC3)OCCO4)c(C)o2)cc1` (stereo not given) here?
**A.** Its inhibition is -12.6%.

**Q.** With `COC(=O)C1=C(c2cccc(OCc3ccccc3)c2)C[C@@H]2CC[C@H]1N2C(=O)NNCc1ccccc1` as the molecule, how does the inhibition read?
**A.** The inhibition was 18.8%.

**Q.** How did the inhibition turn out when `Clc1ccc2nc3c(c(-c4ccccc4)c2c1)CNCC3` was run?
**A.** The inhibition was 5.52%.

**Q.** With `CC(C)Oc1cccc(C(=O)C2CCCN(C3CCOCC3)C2)c1` (stereo not given) as the molecule, how does the inhibition read?
**A.** The inhibition was 62.5% (active).

**Q.** With `O=C(c1cc2nc(-c3ccccc3)cc(-c3ccccc3)n2n1)N1CCC2(CC1)OCCO2` as the molecule, how does the inhibition read?
**A.** Its inhibition is -31%.

**Q.** Which inhibition does the source give for `Cc1cc(=O)oc2c(C)c(OCC(=O)N3CCN(Cc4ccc5c(c4)OCO5)CC3)ccc12` here?
**A.** Its inhibition is -1.03%.

**Q.** `CCCCC(=O)N/N=C/c1c(O)n(CC)c(=S)n(CC)c1=O` was tested. Which inhibition did it give?
**A.** The inhibition was -7.53%.

**Q.** How did the inhibition turn out when `COc1cccc(CN2CCCC(C(=O)c3ccccc3SC)C2)c1O` (stereo not given) was run?
**A.** Its inhibition is 23.3%.

**Q.** Which inhibition does the source give for `O=C(OCCN1CCOCC1)C1(c2ccccc2)CCCC1` here?
**A.** The inhibition was 35.5% (active).

**Q.** `O=c1[nH]c2ccccc2n1C1CCN(C(c2ccnc3ccccc23)c2nnnn2Cc2ccccc2)CC1` (stereo not given) was tested. Which inhibition did it give?
**A.** The inhibition was 4.78%.

**Q.** `O=c1[nH]c2ccccc2n1C1CCN(C(c2ccccc2)c2nnnn2Cc2ccccc2)CC1` (stereo not given) was tested. Which inhibition did it give?
**A.** The inhibition was -3.28%.

**Q.** For `CC1CCCCN1Cc1cccnc1` (stereo not given), which inhibition is on record?
**A.** Its inhibition is 3.5%.

**Q.** Which inhibition does the source give for `CC(C)Nc1nc(Cl)nc(NC(C)C)n1` here?
**A.** The inhibition was -4.88%.

**Q.** `COC1C(O)C(C)OC(OC2CCC3(C=O)C(CCC4C3CCC3(C)C(C5=CC(=O)OC5)CCC43O)C2)C1O` (stereo not given) was tested. Which inhibition did it give?
**A.** The inhibition was -8.54%.

**Q.** With `CCOC(=O)C1(c2ccccc2)CCN(CC(O)c2ccc(NC(C)=O)cc2)CC1` (stereo not given) as the molecule, how does the inhibition read?
**A.** Its inhibition is -8.72%.

**Q.** With `CC1CCCN1CCC(C(N)=O)(c1ccccc1)c1ccccc1` (stereo not given) as the molecule, how does the inhibition read?
**A.** The inhibition was 98.5% (active).

**Q.** How did the inhibition turn out when `COc1ccc(C(=O)C2CCCN(Cc3ccc(C)s3)C2)cc1OC` (stereo not given) was run?
**A.** Its inhibition is 52.6% (active).

**Q.** How did the inhibition turn out when `O=C(COc1ccc2ccccc2c1)N1CCN(Cc2ccncc2)CC1` was run?
**A.** Its inhibition is 14.5%.

**Q.** `C=CCN1C(=O)NC(=O)/C(=C/c2ccc(OCC(=O)Nc3ccc(C)cc3)cc2)C1=O` was tested. Which inhibition did it give?
**A.** The inhibition was -8.3%.

**Q.** How did the inhibition turn out when `Cn1c(O)c(C(=Nc2ccc(F)cc2)c2ccccc2)c(=O)n(C)c1=O` was run?
**A.** Its inhibition is -7.87%.

**Q.** `CC(=O)NCC1=C(c2ccc3ccccc3c2)C[C@@H]2CC[C@H]1N2Cc1ccco1` was tested. Which inhibition did it give?
**A.** Its inhibition is -9.51%.

**Q.** For `CCOP(=O)(OCC)C(NC(=O)NC)C(N)=O` (stereo not given), which inhibition is on record?
**A.** The inhibition was -7.67%.

**Q.** For `Cc1ccc2c(c1)C1CN(C)CCC1N2C(=O)Cn1nnc(-c2ccccc2F)n1` (stereo not given), which inhibition is on record?
**A.** The inhibition was 5.84%.

**Q.** How did the inhibition turn out when `CCn1cc(CN2CCCC(C(=O)c3cccc(C(F)(F)F)c3)C2)cn1` (stereo not given) was run?
**A.** The inhibition was 30.8%.

**Q.** For `Cc1ccc(CN2CCCC(C(=O)c3ccc4c(c3)OCO4)C2)cc1C` (stereo not given), which inhibition is on record?
**A.** Its inhibition is 84.4% (active).

**Q.** With `CC(C(=O)Nc1ccc(Cl)cc1Cl)N1CC=C(c2ccccc2)CC1` (stereo not given) as the molecule, how does the inhibition read?
**A.** The inhibition was 18.7%.

**Q.** `O=C(N/N=C/c1c(O)n(C2CC2)c(=S)[nH]c1=O)c1ccccc1` was tested. Which inhibition did it give?
**A.** The inhibition was -8.31%.

**Q.** Which inhibition does the source give for `COC(=O)C(c1ccccc1)N1CCCCCC1` (stereo not given) here?
**A.** The inhibition was -0.1%.

**Q.** How did the inhibition turn out when `CC1(C)C(c2ccccc2)=NC(c2cccnc2)=[N+]1[O-]` was run?
**A.** The inhibition was -21%.

**Q.** How did the inhibition turn out when `CSc1ccc(C(=O)C2CCCN(Cc3ccn[nH]3)C2)cc1` (stereo not given) was run?
**A.** Its inhibition is 62.7% (active).

**Q.** For `COc1ccc(C2NCc3ccc4c(c3-n3cccc32)OCO4)cc1OC` (stereo not given), which inhibition is on record?
**A.** The inhibition was -9.71%.

**Q.** How did the inhibition turn out when `CC12CCC3C(CCC4CC(=O)CCC43C)C1CC(=NO)C2=O` (stereo not given) was run?
**A.** The inhibition was -2.57%.

**Q.** With `CC(=NCc1ccc2c(c1)OCO2)c1c(O)[nH]c(=O)[nH]c1=O` as the molecule, how does the inhibition read?
**A.** The inhibition was -24.2%.

**Q.** With `COC(=O)C1=C(c2ccccc2)C[C@@H]2CC[C@H]1N2C(=O)N1CCCCC1` as the molecule, how does the inhibition read?
**A.** Its inhibition is -1.18%.

**Q.** How did the inhibition turn out when `CCOC(=O)C1(Cc2ccc(Cl)cc2)CCN(C(C)CCn2cccn2)CC1` (stereo not given) was run?
**A.** The inhibition was 22.2%.

**Q.** Which inhibition does the source give for `CCOC(=O)C1SC2(C(F)(F)C(F)F)CC1(O)c1c(c(OC)c3occc3c1OC)O2` (stereo not given) here?
**A.** The inhibition was 46.3% (active).

**Q.** For `CSc1nc2ccc(C)cc2c(=O)n1-c1cccnc1`, which inhibition is on record?
**A.** The inhibition was -6.09%.

**Q.** For `NC(=O)Nc1cccc(C(F)(F)F)c1`, which inhibition is on record?
**A.** Its inhibition is -7.02%.

**Q.** For `CCCCCCCCCCCCn1ccc(=N)cc1`, which inhibition is on record?
**A.** The inhibition was 89.2% (active).

**Q.** With `COc1cccc(C(c2nnnn2-c2ccc3c(c2)OCCO3)N2CCC3(CC2)C(=O)NCN3c2ccccc2)c1OC` (stereo not given) as the molecule, how does the inhibition read?
**A.** Its inhibition is -16.2%.

**Q.** For `Cc1nn(Cc2ccccc2Cl)c(Cl)c1C(=O)OC(C(=O)NC(N)=O)C(C)C` (stereo not given), which inhibition is on record?
**A.** Its inhibition is -7.79%.

**Q.** `COc1ccc(-n2nnnc2C(c2cccc3ccccc23)N2CCC(n3c(=O)[nH]c4ccccc43)CC2)cc1` (stereo not given) was tested. Which inhibition did it give?
**A.** The inhibition was 103% (active).

**Q.** `O=C(Nc1cccc(OC(=O)N2CCCCC2)c1)N1CCOCC1` was tested. Which inhibition did it give?
**A.** Its inhibition is 12.4%.

**Q.** How did the inhibition turn out when `Cc1ccsc1C(=O)C1CCCN(Cc2ccc(O)cc2)C1` (stereo not given) was run?
**A.** Its inhibition is 7.02%.

**Q.** For `CC(C)(C)[C@]1(O)C[C@@H]2OC(=O)C[C@@]23C(=O)O[C@@H]2OC(=O)[C@H](O)[C@]213`, which inhibition is on record?
**A.** Its inhibition is -3.8%.

**Q.** Which inhibition does the source give for `c1ccc(C(CN2CCCCC2)c2ccccc2)cc1` here?
**A.** Its inhibition is 50% (active).

**Q.** `CSCCC(c1nnnn1C(C)(C)C)N1CCC(n2c(=O)[nH]c3ccccc32)CC1` (stereo not given) was tested. Which inhibition did it give?
**A.** The inhibition was -5.89%.

**Q.** `COC(=O)CN1C(=O)C2(C(C(=O)OC)=C(N)Oc3ccccc32)C2=C1CC(C)(C)CC2=O` (stereo not given) was tested. Which inhibition did it give?
**A.** The inhibition was -6.88%.

**Q.** For `CCN(CC)P(=O)(Oc1cccc(C)c1)N(CC)CC`, which inhibition is on record?
**A.** Its inhibition is -22.1%.

**Q.** How did the inhibition turn out when `COc1cccc(C(=O)N2C[C@H]3C[C@@H](C2)c2cccc(=O)n2C3)c1` was run?
**A.** Its inhibition is -17.6%.

**Q.** With `CCOc1cccc(=NC2CCCCC2)c2c(C)[nH]c(C)c12` as the molecule, how does the inhibition read?
**A.** Its inhibition is -4.64%.

**Q.** For `CCOC(=O)CNC(=O)N1Cc2cc(N3CCCCC3)ccc2-n2nncc2C1`, which inhibition is on record?
**A.** Its inhibition is -0.57%.

**Q.** `COC(=O)C1=C(c2ccccc2OCc2ccccc2)C[C@@H]2CC[C@H]1N2C(=O)NCc1ccc(OC)cc1` was tested. Which inhibition did it give?
**A.** Its inhibition is 18.3%.

**Q.** `CC[N+]1(C)CCCC(OC(=O)C(O)(c2ccccc2)c2ccccc2)C1` (stereo not given) was tested. Which inhibition did it give?
**A.** Its inhibition is 97.3% (active).

**Q.** Which inhibition does the source give for `CC(CC(C#N)(c1ccccc1)c1ccccc1)N1CCCCC1` (stereo not given) here?
**A.** Its inhibition is 75.2% (active).

**Q.** With `O=C(NC1CCCCC1)N1Cc2cc(N3CCCCC3)ccc2-n2nncc2C1` as the molecule, how does the inhibition read?
**A.** Its inhibition is 6.05%.

**Q.** For `COC(=O)C1=C(c2ccc(-c3ccccc3)c(F)c2)C[C@@H]2CC[C@H]1N2C(=O)NCc1ccc(F)cc1`, which inhibition is on record?
**A.** Its inhibition is 1.14%.

**Q.** Which inhibition does the source give for `OC(CNC1CCCCC1)c1ccccc1` (stereo not given) here?
**A.** The inhibition was -2.05%.

**Q.** Which inhibition does the source give for `S=C(NCCc1ccccc1)N1Cc2cc(N3CCOCC3)ccc2-n2nncc2C1` here?
**A.** The inhibition was -7.43%.

**Q.** With `CCOc1ccc(CN(CCCl)CCCl)cc1C(=O)OC` as the molecule, how does the inhibition read?
**A.** The inhibition was -7.91%.

**Q.** Which inhibition does the source give for `COc1cc(C(=O)N2Cc3ccc(Br)cc3-n3nncc3C2)cc(OC)c1OC` here?
**A.** The inhibition was 1.07%.

**Q.** With `c1ccc(CCN2CCC3(CC2)OCCO3)cc1` as the molecule, how does the inhibition read?
**A.** The inhibition was -10%.
